Reference: PubChem BioAssay (NCATS)
Values joined by “and” are separate entries in the source; they are usually repeats but may differ in a detail not shown here. Equal entries are not always repeated. Results filed as inconclusive are left out. Some structures have more than one record in an assay (separate samples or runs), and their calls can disagree. Active and inactive are the calls of the source. Unless noted, the call rests on the fitted dose curve; in most records, active means well fitted curve in the direction sought with a large enough effect; inconclusive means small, poorly fitted or top-dose-only effect, or another doubt; inactive means no such curve, though single readings can be large; an effect the other way counts as inactive or inconclusive.

How the values were obtained:
[1] = biological target: Cytochrome P450 1A2 (Homo sapiens) (UniProt P05177); test: p450-cyp1a2 (AID 410; calls by dose curve; further: potency means the concentration at half of the fitted maximal effect;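 on activity change, negative = inhibition: -100% = full effect of reference inhibitor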)
Outline: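 O-Demethylation of luciferin 6' methyl ether by human CYP1A2 is monitored as luciferase luminescence. Substrate sits at Km (100uM); enzyme is 20nM. Values are scaled to 57 uM furafylline as maximal inhibition.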

[2] = NFAT Signaling Pathway (AID 444; active means well fitted curve in either direction with a large enough effect, not every such curve was filed as active;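 further: carbachol stimulus at about its EC50 of 1 µM final; on the % scale 0 is the no-effect control and ±100 the full control effect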); settings: Jurkat NFAT-bla M1, carbachol, beta-lactamase ratio, 5 h; at 38 µM (top of the series)
Outline: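 Read-out: CCF4 FRET ratio (460 nm/530 nm) after 1 h RT dye loading, used for %activity and AC50 from titration series. Cells: Jurkat NFAT-β-lactamase/M1 line, treated with compound plus 1 uM carbachol for 5 h, 37 °C.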

[3] = biological target: Glucocorticoid receptor (Homo sapiens) (UniProt P04150); test: GR-GFP Redistribution (AID 450;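 active means compounds whose dose series gives a full or clear partial fitted curve of increased nuclear translocation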; further: potency means the concentration at half of the fitted maximal effect); settings: U2OS GR-GFP nuclear translocation, laser cytometry, 2 h
[4] = biological target: Glucocorticoid receptor (Homo sapiens) (UniProt P04150); test: GR-EFC Redistribution (AID 451; calls by dose curve; further: potency means the concentration at half of the fitted maximal effect); settings: CHO-K1 GR-EFC translocation, beta-gal luminescence, 2 h
Outline: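 Translocation of GR-ED fusion to nuclear EA restores b-gal, read by luminescence after 1 h room-temperature detection. Engineered CHO-K1 biosensor cells, 1,000/well, exposed 2 h at 37 C to titrations up to 46 uM final.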

[5] = biological target: Mitogen-activated protein kinase 10 (Mus musculus) (UniProt Q61831); test: JNK3 AlphaScreen Assay (AID 530; active means well fitted curve in either direction with a large enough effect, not every such curve was filed as active;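 further: kinase came from lysate of stimulated human HepG2 cells; signal reports phosphorylation of biotinylated GST-cJun 1-79 at Ser73 with 10 µM ATP; on the % scale 0 is the no-effect control and ±100 the full control effect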)
Outline: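 qHTS titrations with 15 min compound pre-incubation before adding ATP (10 uM final). Read-out: AlphaScreen of Ser73-phosphorylated biotin-GST-cJun using HepG2 lysate JNK3 activated by IL-1β and TNFα.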

[6] = biological target: 3',5'-cyclic-AMP phosphodiesterase 4B (Homo sapiens) (UniProt Q07343); test: qHTS Assay for Inhibitors of PDE-IV (AID 607; active means well fitted activation curve with a large enough effect in the main read-out, with a control signal flat, not every such curve was filed as active; further: % of control where 0% means no effect)
Outline: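 ACTOne HEK293 cells carry a modified cAMP-gated CNG channel and express endogenous PDE4; plated 1000 cells/well, compounds up to 22.9 uM final. Membrane-potential dye fluorescence (ex 535/em 590) was read; parental cells received 10 uM forskolin + 100 uM RO 20-1724.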

[7] = biological target: Guanine nucleotide-binding protein G(i) subunit alpha-1 (Homo sapiens) (UniProt P63096); test: qHTS Assay for Inhibitors of RGS12 GoLoco Motif Activity (Green Fluorophore) (AID 879);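 further: 0% = labeled peptide with Gαi1 and full inhibition = labeled peptide alone without protein; negative values mean loss of peptide binding seen as reduced polarization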
Outline: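 A drop in FITC polarization marked displacement of the FITC-tagged RGS12 GoLoco peptide (10 nM) from Gαi1 (50 nM). Compounds were incubated 10 min at room temperature in Tris pH 7.5 buffer containing 150 mM NaCl, 0.1 mM GDP and 0.05% NP40; unlabeled peptide titration served as control.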

[8] = biological target: Cytochrome P450 2D6 (Homo sapiens) (UniProt P10635); test: qHTS Assay for Inhibitors and Substrates of Cytochrome P450 2D6 (AID 891); further: potency means the concentration at half of the fitted maximal effect; nearly all actives have a fitted effect of over 60% in size
Outline: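 Luminescent read-out of luciferin formed by 5 nM human CYP2D6 demethylating 30 uM Luciferin-ME EGE (Km level) over 60 min at room temperature after NADPH regeneration addition. Data normalized to full inhibition by 1.43 uM quinidine.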

[9] = qHTS Assay for Identification of Small Molecule Antagonists for NFkB Signaling Pathway (AID 895; active means well fitted inhibition curve with a large enough effect in the signal ratio, with a control signal flat, not every such curve was filed as active; the % refers to the signal ratio; further: on the % scale 0 is the no-effect control and ±100 the full control effect)
Outline: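 Beta-lactamase reporter read-out (460 and 530 nm emission ratio, 405 nm excitation, 2 hrs substrate loading RT) after 5 hr stimulation with 10 pM TNF alpha in compound-treated NFkB-bla ME-180 cells in low-serum medium.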

[10] = qHTS Assay for Identification of Small Molecule Agonists for Thrombopoietin (TPO) Signaling Pathway (AID 917); further: on the % scale 0 is the no-effect control and ±100 the full control effect
Outline: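 Luciferase reporter (Glycoprotein IIb promoter) in IL-3-deprived Ba/F3 cells carrying human TPO receptor; compounds co-added with 26 pM TPO, incubated 24 h, 37 C. Steadylite luminescence measured after 10 min.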

[11] = biological target: Muscarinic acetylcholine receptor M1 (Rattus norvegicus) (UniProt P08482); test: qHTS Assay for Antagonists of Acetylcholine Muscarinic M1 Receptor: Kinetic Measurement of Intracellular Calcium Response (AID 943); further: potency means the concentration at half of the fitted maximal effect; nearly all actives have a fitted effect of over 75% in size
Outline: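 Antagonism is measured as inhibition of the carbachol-evoked calcium rise in CHO cells transfected with rat M1. Cells are dye-loaded, exposed to compound for 10 min, then stimulated with 100 nM carbachol (EC80).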

[12] = biological target: Muscarinic acetylcholine receptor M1 (Rattus norvegicus) (UniProt P08482); test: qHTS Assay for Antagonists of Acetylcholine Muscarinic M1 Receptor: Measurement of IP-One Response (AID 944); further: potency means the concentration at half of the fitted maximal effect; nearly all actives have a fitted effect of over 75% in size
Outline: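 Antagonist mode with rat M1 receptor transfected into CHO cells. Compound is added first for 10 min, carbachol at its EC80 follows for 30 min, and lysis reagents then allow TR-FRET detection of accumulated IP1.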

[13] = biological target: Pyruvate kinase (Leishmania mexicana) (UniProt Q27686); test: qHTS Validation Assay for Inhibitors of Leishmania Mexicana Pyruvate Kinase (AID 945);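 further: 0% = DMSO only neutral control wells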
Outline: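 The enzyme is a highly purified E451W mutant of LmPYK used at 0.2 nM. It converts 0.5 mM PEP and 0.1 mM ADP over 1 h at room temperature; product ATP is quantified by luciferase luminescence relative to DMSO controls.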

[14] = biological target: Pyruvate kinase PKM (Homo sapiens) (UniProt P14618); test: qHTS Assay for Activators of Human Muscle Pyruvate Kinase (AID 954; active means well fitted curve in the direction sought with a large enough effect, not every such curve was filed as active;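 further: 0% = uninhibited enzyme and -100% = no enzyme or full thiadiazolimine inhibition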)
Outline: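 A coupled luminescent readout tracked ATP made from ADP by purified PKM2. Final conditions included 0.1 nM enzyme, PEP and ADP at 0.5 and 0.1 mM, pH 7.2 imidazole buffer with BSA, and a one-hour room-temperature reaction.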

[15] = biological target: Alpha-galactosidase (Coffea arabica) (UniProt Q42656); test: Counterscreen for Glucocerebrosidase Inhibitors: qHTS Assay for Coffee Bean alpha-Galactosidase at pH 4.5 (AID 957);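 further: plate controls were enzyme alone for no effect and no enzyme for full effect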
Outline: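 Enzyme is added first (2 nM final), then compounds titrated from 0.7 nM to 77 uM, then 80 uM 4-methylumbelliferyl alpha-D-galactopyranoside; after 20 min at room temperature a pH 10 NaOH/glycine stop precedes fluorescence reading at 365/440 nm.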

[16] = biological target: alpha-glucosidase (Oryza sativa, rice) (UniProt Q653V4); test: Counterscreen for Glucocerebrosidase Inhibitors: qHTS Assay for Rice alpha-Glucosidase at pH 5.0 (AID 997);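 further: 0% = full activity with enzyme and -100% = basal without enzyme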
Outline: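 Endpoint fluorogenic assay at pH 5.0: compounds (0.7 nM to 77 uM) titrated against 4 nM rice enzyme and 400 uM 4-MU-alpha-glucoside for 20 min at room temperature; NaOH/glycine stop, read ex 365/em 440 nm, Hill-fitted AC50.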

Furin (Homo sapiens) = Furin (Homo sapiens) (UniProt P09958); test: Furin counterscreen qHTS for Zika virus inhibitors (AID 1347149);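 further: purified recombinant full-length human furin enzyme at 5 nM; fluorescence gain from furin cutting a BOC-RVRR-AMC peptide substrate over 15 min; top concentration of the series differs between compounds; plate controls were no-inhibitor control for no effect and no-enzyme control for full effect; nearly all actives have a fitted effect of over 70% in size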
Outline: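 Counterscreen measures cleavage of 2 microM BOC-RVRR-AMC, below its ~15 microM Km, by 5 nM full-length human furin at pH 7.0 after a 15-min compound preincubation. Inhibition derives from the 15-min fluorescence increase at 37C.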

[17] = Vero cells viability qHTS for Zika virus inhibitors (AID 1347167); further: on the % scale 0 is the no-effect control and ±100 the full control effect
Outline: (§1)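 Luminescent ATP readout (CellTiter Glo) after 30 min at 37 degrees C gives viability; cells in DMEM + 4% FBS were treated 24 to 48 hours with compound, following overnight attachment.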

[18] = HepG2 cells viability qHTS for Zika virus inhibitors (AID 1347168); further: on the % scale 0 is the no-effect control and ±100 the full control effect
Outline: as §1

[19] = biological target: Cytochrome P450 3A4 (Homo sapiens) (UniProt P08684); test: qHTS Assay for Activators of Cytochrome P450 3A4 (AID 885); further: nearly all actives have a fitted effect of over 65% in size
Outline: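 CYP3A4 activity: Luciferin-PPXE O-dealkylation, 25uM substrate, 200mM KPO4, RT throughout. Read-out is luciferase luminescence; higher values reflect activation.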

Cytochrome P450 1A2 (Homo sapiens), sequence (P05177 whole entry, looked up): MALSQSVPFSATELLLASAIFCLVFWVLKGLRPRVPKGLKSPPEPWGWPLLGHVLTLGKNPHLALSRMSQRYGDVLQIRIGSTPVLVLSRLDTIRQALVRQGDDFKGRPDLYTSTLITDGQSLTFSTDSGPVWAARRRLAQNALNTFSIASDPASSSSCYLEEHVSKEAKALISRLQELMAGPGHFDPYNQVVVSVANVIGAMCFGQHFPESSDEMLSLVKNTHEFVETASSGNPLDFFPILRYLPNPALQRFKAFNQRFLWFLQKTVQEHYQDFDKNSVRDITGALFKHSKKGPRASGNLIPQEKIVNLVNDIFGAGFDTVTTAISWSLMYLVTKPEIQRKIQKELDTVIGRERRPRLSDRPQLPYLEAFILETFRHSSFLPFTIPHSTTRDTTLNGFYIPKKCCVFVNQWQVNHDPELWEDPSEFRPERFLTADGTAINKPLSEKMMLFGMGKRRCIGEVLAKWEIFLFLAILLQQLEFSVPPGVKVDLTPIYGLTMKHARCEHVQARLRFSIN
3',5'-cyclic-AMP phosphodiesterase 4B (Homo sapiens), sequence (Q07343 whole entry, looked up): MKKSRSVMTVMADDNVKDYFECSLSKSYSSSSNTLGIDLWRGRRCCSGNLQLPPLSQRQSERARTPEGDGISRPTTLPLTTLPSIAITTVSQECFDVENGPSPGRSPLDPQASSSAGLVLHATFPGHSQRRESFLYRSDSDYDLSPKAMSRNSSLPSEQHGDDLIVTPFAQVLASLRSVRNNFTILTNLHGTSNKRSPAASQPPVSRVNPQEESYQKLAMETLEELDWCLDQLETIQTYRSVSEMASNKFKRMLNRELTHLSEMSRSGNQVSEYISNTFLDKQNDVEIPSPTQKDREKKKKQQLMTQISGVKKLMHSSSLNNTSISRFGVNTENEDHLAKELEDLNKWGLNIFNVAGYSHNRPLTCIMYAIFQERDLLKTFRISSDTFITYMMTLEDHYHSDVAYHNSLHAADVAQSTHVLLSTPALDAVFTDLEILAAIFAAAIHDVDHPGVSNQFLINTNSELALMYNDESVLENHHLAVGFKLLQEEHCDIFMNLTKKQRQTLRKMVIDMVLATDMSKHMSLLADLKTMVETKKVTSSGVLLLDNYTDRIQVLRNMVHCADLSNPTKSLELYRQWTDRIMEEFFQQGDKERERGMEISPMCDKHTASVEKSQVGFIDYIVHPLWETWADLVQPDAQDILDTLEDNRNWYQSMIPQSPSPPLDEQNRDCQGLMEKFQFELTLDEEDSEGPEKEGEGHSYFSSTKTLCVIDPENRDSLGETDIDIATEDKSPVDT
Glucocorticoid receptor (Homo sapiens), sequence (P04150 whole entry, looked up, the tested form may be a part): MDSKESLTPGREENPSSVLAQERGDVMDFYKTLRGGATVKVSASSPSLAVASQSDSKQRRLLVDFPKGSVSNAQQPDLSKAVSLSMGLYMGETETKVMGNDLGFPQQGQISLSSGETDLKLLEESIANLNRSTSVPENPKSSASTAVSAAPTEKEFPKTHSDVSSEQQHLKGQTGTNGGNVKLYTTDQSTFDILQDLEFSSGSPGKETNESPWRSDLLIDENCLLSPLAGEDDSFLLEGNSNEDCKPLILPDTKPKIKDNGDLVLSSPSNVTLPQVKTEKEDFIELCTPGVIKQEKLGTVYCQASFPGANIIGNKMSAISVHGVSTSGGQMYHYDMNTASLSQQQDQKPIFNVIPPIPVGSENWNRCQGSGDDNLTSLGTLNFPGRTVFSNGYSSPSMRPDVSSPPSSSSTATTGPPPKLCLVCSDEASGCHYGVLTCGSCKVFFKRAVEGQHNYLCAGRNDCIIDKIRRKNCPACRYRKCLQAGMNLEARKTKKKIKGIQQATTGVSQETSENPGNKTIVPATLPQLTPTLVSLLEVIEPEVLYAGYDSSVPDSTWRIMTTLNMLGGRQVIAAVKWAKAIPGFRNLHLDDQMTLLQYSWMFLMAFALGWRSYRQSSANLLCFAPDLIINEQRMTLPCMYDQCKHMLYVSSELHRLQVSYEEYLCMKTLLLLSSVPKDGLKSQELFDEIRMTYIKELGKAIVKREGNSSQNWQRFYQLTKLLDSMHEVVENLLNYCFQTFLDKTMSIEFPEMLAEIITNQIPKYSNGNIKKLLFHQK
Muscarinic acetylcholine receptor M1 (Rattus norvegicus), sequence (P08482 whole entry, looked up): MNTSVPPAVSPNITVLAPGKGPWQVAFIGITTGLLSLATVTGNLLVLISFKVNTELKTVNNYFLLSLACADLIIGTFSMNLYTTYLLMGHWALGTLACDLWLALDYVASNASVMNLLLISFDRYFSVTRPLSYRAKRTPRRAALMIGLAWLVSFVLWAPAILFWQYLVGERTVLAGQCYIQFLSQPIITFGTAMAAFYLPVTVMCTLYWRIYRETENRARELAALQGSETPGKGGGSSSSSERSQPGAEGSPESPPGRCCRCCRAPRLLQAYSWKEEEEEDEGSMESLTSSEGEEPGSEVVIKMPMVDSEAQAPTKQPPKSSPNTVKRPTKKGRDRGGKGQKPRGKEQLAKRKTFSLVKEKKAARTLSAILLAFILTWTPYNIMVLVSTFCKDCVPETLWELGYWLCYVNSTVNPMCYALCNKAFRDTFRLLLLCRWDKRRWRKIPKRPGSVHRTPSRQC
Guanine nucleotide-binding protein G(i) subunit alpha-1 (Homo sapiens), sequence (P63096 whole entry, looked up): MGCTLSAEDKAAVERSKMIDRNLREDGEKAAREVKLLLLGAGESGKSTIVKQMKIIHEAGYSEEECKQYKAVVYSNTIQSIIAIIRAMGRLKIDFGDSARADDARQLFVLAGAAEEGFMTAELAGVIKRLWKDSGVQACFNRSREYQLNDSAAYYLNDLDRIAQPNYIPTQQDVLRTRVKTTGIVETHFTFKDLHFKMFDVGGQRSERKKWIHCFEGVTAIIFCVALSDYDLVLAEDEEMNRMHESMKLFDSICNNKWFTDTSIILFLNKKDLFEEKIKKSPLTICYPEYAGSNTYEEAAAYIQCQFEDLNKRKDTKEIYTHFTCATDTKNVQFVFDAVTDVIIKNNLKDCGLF
Pyruvate kinase (Leishmania mexicana), sequence (Q27686 2-499 E452W): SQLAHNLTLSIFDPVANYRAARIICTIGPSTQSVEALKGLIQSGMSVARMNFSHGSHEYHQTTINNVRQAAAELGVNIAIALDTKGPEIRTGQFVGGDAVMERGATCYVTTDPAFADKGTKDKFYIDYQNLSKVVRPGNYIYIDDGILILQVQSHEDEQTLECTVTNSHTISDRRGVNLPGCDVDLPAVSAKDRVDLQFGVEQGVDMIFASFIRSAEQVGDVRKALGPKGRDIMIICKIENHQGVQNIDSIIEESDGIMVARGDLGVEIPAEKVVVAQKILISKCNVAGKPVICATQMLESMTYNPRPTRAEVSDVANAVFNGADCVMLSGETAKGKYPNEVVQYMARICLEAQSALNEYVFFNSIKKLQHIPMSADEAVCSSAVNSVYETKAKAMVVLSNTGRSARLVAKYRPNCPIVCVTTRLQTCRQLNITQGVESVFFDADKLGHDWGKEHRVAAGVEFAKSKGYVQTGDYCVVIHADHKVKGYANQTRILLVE
Cytochrome P450 2D6 (Homo sapiens), sequence (P10635 whole entry, looked up): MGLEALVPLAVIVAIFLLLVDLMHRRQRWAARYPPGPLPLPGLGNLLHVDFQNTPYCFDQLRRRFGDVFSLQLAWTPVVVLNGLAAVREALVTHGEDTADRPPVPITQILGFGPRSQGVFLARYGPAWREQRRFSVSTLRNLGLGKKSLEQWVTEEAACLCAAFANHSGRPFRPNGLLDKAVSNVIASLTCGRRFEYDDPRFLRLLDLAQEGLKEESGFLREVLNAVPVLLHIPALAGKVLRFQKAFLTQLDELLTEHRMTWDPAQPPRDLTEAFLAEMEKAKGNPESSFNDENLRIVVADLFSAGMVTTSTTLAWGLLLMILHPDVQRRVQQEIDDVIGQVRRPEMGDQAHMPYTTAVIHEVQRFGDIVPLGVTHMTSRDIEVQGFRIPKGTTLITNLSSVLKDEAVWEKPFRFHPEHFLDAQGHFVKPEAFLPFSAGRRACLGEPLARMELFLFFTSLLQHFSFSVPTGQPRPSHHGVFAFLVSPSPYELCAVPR
Cytochrome P450 3A4 (Homo sapiens), sequence (P08684 whole entry, looked up): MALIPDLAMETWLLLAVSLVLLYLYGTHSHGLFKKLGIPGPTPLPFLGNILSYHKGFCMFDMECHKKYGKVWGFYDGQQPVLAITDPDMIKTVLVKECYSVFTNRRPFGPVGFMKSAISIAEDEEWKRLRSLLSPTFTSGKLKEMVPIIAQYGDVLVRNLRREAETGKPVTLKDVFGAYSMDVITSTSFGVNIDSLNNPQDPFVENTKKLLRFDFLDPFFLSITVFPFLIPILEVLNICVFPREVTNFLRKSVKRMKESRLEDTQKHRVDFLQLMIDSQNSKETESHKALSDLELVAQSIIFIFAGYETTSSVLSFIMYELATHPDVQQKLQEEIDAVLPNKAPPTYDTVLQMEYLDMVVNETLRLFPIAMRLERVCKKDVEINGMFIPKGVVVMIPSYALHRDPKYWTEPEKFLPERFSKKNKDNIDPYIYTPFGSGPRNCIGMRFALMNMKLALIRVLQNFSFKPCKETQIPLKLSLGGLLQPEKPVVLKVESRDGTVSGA
Alpha-galactosidase (Coffea arabica), sequence (Q42656 whole entry, looked up): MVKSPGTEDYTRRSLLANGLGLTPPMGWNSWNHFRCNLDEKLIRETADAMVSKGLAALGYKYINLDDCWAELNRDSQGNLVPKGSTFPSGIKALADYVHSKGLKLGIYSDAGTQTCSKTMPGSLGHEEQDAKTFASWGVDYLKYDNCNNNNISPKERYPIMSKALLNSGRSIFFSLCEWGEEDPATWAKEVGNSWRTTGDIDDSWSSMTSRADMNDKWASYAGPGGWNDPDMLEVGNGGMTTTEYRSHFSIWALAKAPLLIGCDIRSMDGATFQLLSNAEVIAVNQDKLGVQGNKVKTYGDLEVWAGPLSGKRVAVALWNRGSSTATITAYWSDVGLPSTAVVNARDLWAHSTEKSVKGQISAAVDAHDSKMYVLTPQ

C=CCN1CCC2(C)c3cc(O)ccc3C[C@H]1[C@H]2C
inactive: activity change, negative = inhibition [2] -29.1% | Potency [3] > 46 µM | Potency [4] > 46 µM | outcome [5] | Potency [6] | outcome [7] | Potency [9] | outcome [10] | outcome [13] | outcome [14] | outcome [15] | outcome [16] | Potency (Furin (Homo sapiens)) | Potency [17] | Potency [18]
inactive and 31.6 µM (active): Potency [1]
active: Potency [8] 7.94 µM and 631 nM | Potency [11] 14.1 µM | Potency [12] 17.8 µM and 15.8 µM

CN1CCc2cc3c(cc2C1C1OC(=O)c2c1ccc1c2OCO1)OCO3 (stereo unspecified)
inactive: Potency [19]

CC1CCCC(=O)CCC/C=C/c2cc(O)cc(O)c2C(=O)O1 (stereo unspecified)
inactive: Potency [19]
